Measured values as given in PubChem BioAssay (NCATS).
Results filed as inconclusive are left out. Active and inactive are the calls of the source. Calls come from the whole dose curve; as a rule, active = well fitted curve in the direction sought with a large enough effect; inconclusive = small, poorly fitted or top-dose-only effect, or another doubt; inactive = no such curve, though single readings can be large; an effect the other way counts as inactive or inconclusive.

Legend:
[1] = target: Glutathione peroxidase 1 (Homo sapiens) (UniProt P07203); experiment: Primary qHTS Assay for Inhibitors of Recombinant Selenoprotein Glutathione Peroxidase 1 (GPX1) (AID 1845191); note: nearly all actives have a fitted effect of over 65% in size; for activity, negative = inhibition: % is set by controls: 0 for no effect and ±100 for the full control effect
In short: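 GR-coupled assay: compounds preincubated 30 min at room temperature with GPX1, then reaction started with CHP; final 10 nM GPX1, 1 mM GSH, 0.5 mM CHP, 0.5 mM NADPH, 100 nM GR, 0.01% BSA, pH 7.5 Tris buffer. NADPH fluorescence (340/450 nm) read at 0 and 15 min.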

[2] = target: Phospholipid hydroperoxide glutathione peroxidase GPX4 (Homo sapiens) (UniProt P36969); experiment: Primary qHTS Assay for Inhibitors of Recombinant Selenoprotein Glutathione Peroxidase 4 (GPX4) (AID 1845192); note: nearly all actives have a fitted effect of over 65% in size; for activity change, negative = inhibition: series mostly up to about 50 µM; % is set by controls: 0 for no effect and ±100 for the full control effect
In short: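 GR-coupled assay: recombinant GPX4 preincubated 30 min with compound at room temperature; final 200 nM GPX4, 1 mM GSH, 0.5 mM cumene hydroperoxide, 0.5 mM NADPH, 100 nM GR, 0.01% BSA, pH 7.5 Tris. NADPH fluorescence (340/450 nm) read at 0 and 15 min.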

[3] = target: Luciferin 4-monooxygenase (Photinus pyralis) (UniProt P08659); experiment: Primary firefly luciferase (FLuc) qHTS assay for identification of artifact compounds. (AID 1845220); note: nearly all actives have a fitted effect of over 60% in size;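 for activity change, negative = inhibition: series mostly up to about 54 µM; plate controls were DMSO vehicle for no effect and no enzyme for full effect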
In short: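 Enzymatic FLuc inhibition assay: compounds pre-exposed to luciferin/ATP (10 uM each) for 15 min, then purified P. pyralis enzyme at 10 nM added. Read-out: luminescence at 5 min.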

[4] = Primary fluorescence-based thiol-reactive (MSTI) qHTS assay for identification of artifact compounds. (AID 1845221);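 note: series mostly up to about 54 µM; thiol-reactive compounds lower the probe fluorescence signal; nearly all actives have a fitted effect of over 65% in size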
In short: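 A multi-concentration qHTS design tested compounds against 4 uM MSTI, pH 7.4 phosphate-buffered saline. Plates were protected from light for 1 h at room temperature before imaging fluorescence.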

[5] = system: Nanoluciferase (engineered Oplophorus gracilirostris luciferase); experiment: Primary Nanoluciferase (NLuc) qHTS assay for identification of artifact compounds. (AID 1845222);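 note: NLuc secreted into diluted conditioned medium of S16 cells; series mostly up to about 54 µM; 0% = DMSO and -100% = no enzyme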
In short: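 S16 cell supernatant NLuc, 1:55; cpds qHTS; 15 min RT dark; Nano-Glo substrate 1:100, 5 min; luminescence; Hill fit of % inhibition.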

[6] = Primary redox qHTS assay for identification of artifact compounds. (AID 1845223);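 note: 0% = DMSO and 100% = reference compound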
In short: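 Amplex Red (25 uM) and HRP (250 mU/mL) in HBSS, with compounds for 15 min, then 250 uM DTT for 30 min, room temperature, dark. Fluorescence 525/598 nm read; normalized to DMSO and 10 uM DA3003; Hill fit.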

Chain of Glutathione peroxidase 1 (Homo sapiens) (P07203 whole entry, looked up): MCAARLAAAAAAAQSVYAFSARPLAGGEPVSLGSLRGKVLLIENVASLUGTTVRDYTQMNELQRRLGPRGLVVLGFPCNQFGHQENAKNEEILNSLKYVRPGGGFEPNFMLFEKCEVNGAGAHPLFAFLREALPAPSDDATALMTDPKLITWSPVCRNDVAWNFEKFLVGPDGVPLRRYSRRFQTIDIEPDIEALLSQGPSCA
Chain of Phospholipid hydroperoxide glutathione peroxidase GPX4 (Homo sapiens) (P36969 whole entry, looked up): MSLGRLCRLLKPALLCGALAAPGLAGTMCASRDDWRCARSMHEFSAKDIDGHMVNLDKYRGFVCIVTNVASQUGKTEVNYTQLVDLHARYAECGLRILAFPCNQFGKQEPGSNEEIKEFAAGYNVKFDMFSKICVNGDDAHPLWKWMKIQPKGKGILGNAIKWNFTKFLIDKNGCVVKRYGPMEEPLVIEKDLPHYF

CC(C)(O)c1ccn2c(-c3ccc(F)c(-c4ccc(F)cc4C#N)c3)cnc2c1F
inactive: Potency [1] | Potency [2] | Potency [3] | Potency [4] | Potency [5] | Potency [6]

O=c1[nH]c2ccc(C#CCN3CCC(Cc4ccccc4)CC3)cc2[nH]1
inactive: Potency [1] | Potency [2] | Potency [3] | Potency [4] | Potency [5] | Potency [6]

O=C(N[C@H](Cc1cscn1)C(=O)N[C@@H](CC1CCCCC1)[C@@H](O)[C@@H](O)C1CC1)c1nc2ccccc2[nH]1
inactive: Potency [1] | Potency [2] | Potency [3] | Potency [4] | Potency [5] | Potency [6]

CC(C)c1c(O)ccc2c1CC[C@H]1C(C)(C)CCC[C@]21C
inactive: Potency [1] | Potency [2] | Potency [3] | Potency [4] | Potency [5] | Potency [6]

Cc1ccccc1CN1CCn2c1nc1c(c2=O)CN(Cc2ccccc2)CC1
inactive: Potency [1] | Potency [2] | Potency [3] | Potency [4] | Potency [5] | Potency [6]

CCCN(CCc1ccsc1)C1CCc2c(O)cccc2C1 (stereo unspecified)
inactive: Potency [1] | Potency [2] | Potency [3] | Potency [4] | Potency [5] | Potency [6]

CC[N+]1(C/C2=C/CCCCCC2)CCC(NC(=O)C2c3cc(Cl)ccc3Oc3ccc(Cl)cc32)CC1 (stereo unspecified)
inactive: Potency [1] | Potency [2] | Potency [3] | Potency [4] | Potency [5] | Potency [6]

CCn1c(-c2nonc2N)nc2c(C#CCO)ncc(OCCCN)c21
inactive: Potency [1] | Potency [2] | Potency [3] | Potency [4] | Potency [5] | Potency [6]

Cn1cc(-c2ccc(F)c(C(F)(F)F)c2)nc1C1CCN(c2ncnc3[nH]ncc23)CC1
inactive: Potency [1] | Potency [2] | Potency [3] | Potency [4] | Potency [5] | Potency [6]

Cc1c(C2=CCN(C(=O)N(C)C(C)C)CC2)nnn1-c1cccnc1F
inactive: Potency [1] | Potency [2] | Potency [3] | Potency [4] | Potency [5] | Potency [6]

OC1(CN2CCC(COc3noc4cccc(O[C@@H]5CCOC5)c34)CC2)CCOCC1
inactive: Potency [1] | Potency [2] | Potency [3] | Potency [4] | Potency [5] | Potency [6]

Cc1noc(C)c1-c1cc(O)cc(C(O)c2ccccc2)c1 (stereo unspecified)
inactive: Potency [1] | Potency [2] | Potency [3] | Potency [4] | Potency [5] | Potency [6]

O=C(NCc1ccc(OC(F)(F)F)cc1)C1c2c(F)cccc2C(=O)N1CCc1ccccn1 (stereo unspecified)
inactive: Potency [1] | Potency [2] | Potency [3] | Potency [4] | Potency [5] | Potency [6]

CCCc1cc2c(N3CCN(C4=NCC(C)(C)S4)CC3)ncnc2s1
inactive: Potency [1] | Potency [2] | Potency [3] | Potency [4] | Potency [5] | Potency [6]

CC(=O)O[C@H]1C[C@@](O)(C(C)C)[C@@H]2[C@@H](OC(=O)c3ccc(O)cc3)CC(C)=CC[C@@]12C
inactive: Potency [1] | Potency [2] | Potency [3] | Potency [4] | Potency [5] | Potency [6]

C=C1CCC[C@]2(C)CC/C(=C(/CO)C(=O)OC)C[C@@H]12
inactive: Potency [1] | Potency [2] | Potency [3] | Potency [4] | Potency [5] | Potency [6]

CC(C)=C1C[C@@]2(C)C(=CC1=O)CC[C@@H](OC(=O)/C(C)=C/CO)[C@@H]2C
inactive: Potency [1] | Potency [2] | Potency [3] | Potency [4] | Potency [5] | Potency [6]

COc1cc(O)c2c(c1)C1OC1C[C@H](O)[C@H](O)C(=O)/C=C\C[C@H](C)OC2=O (stereo partly specified)
inactive: Potency [1] | Potency [2] | Potency [3] | Potency [4] | Potency [5] | Potency [6]

CCCC(CCC)C(=O)Nc1ccn([C@@H]2O[C@H](CO)[C@@H](O)C2(F)F)c(=O)n1
inactive: Potency [1] | Potency [2] | Potency [3] | Potency [4] | Potency [5] | Potency [6]

C/C=C\NC(=O)C1NC(=O)C(CC(N)=O)NC(=O)C(NC(=O)C(=O)C(C)CC)Cc2ccc(O)c(c2)-c2cccc3c2NC(=O)C3(O)C1O (stereo unspecified)
inactive: Potency [1] | Potency [2] | Potency [3] | Potency [4] | Potency [5] | Potency [6]

C=C1C(=O)O[C@@H]2[C@H]1CCC(C)=C(CCC(=O)O)[C@@]2(C)O
inactive: Potency [1] | Potency [2] | Potency [3] | Potency [4] | Potency [5] | Potency [6]

C=C1C(=O)OC2CC(C)C(CCC(C)=O)=CCC12 (stereo unspecified)
inactive: Potency [1] | Potency [2] | Potency [3] | Potency [4] | Potency [5] | Potency [6]

CO[C@H]1[C@@H](O)[C@H](O[C@H]2CC[C@@]3(C)C(CCC4C3CC[C@]35COC6(COC(=O)C6)C3CCC45O)C2)O[C@@H](C)[C@@H]1OC1OC(CO)C(OC2OC(CO)C(O)C(O)C2O)C(O)C1O (stereo partly specified)
inactive: Potency [1] | Potency [2] | activity change, negative = inhibition [3] -4.26% [at 11.6 µM] | activity change, negative = thiol reactive [4] 77.5% [at 11.5 µM] | activity, negative = inhibition [5] -0.128% [at 11.6 µM] | redox activity (% of DA3003) [6] -0.0298% [at 11.5 µM]

O=C(NCC1(N2CCN(c3ccccc3)CC2)CCOCC1)c1cccnc1Sc1ccccc1
inactive: Potency [1] | Potency [2] | Potency [3] | Potency [4] | Potency [5] | Potency [6]

CCCCc1c(-c2ccc(OC)cc2)[nH]c2nccnc12
inactive: Potency [1] | Potency [2] | Potency [3] | Potency [4] | Potency [5] | Potency [6]

COc1ccc(Sc2ccc(NC(=O)c3ccccc3Cl)cc2C#N)cc1
inactive: Potency [1] | Potency [2] | Potency [3] | Potency [4] | Potency [5] | Potency [6]
